# This is a sample that favours compounds with a hit; in the whole collection about 18% have one here.
# TGFb SMAD3 inh: blocks TGF-b signaling. HepG2 CAGA-GFP TGF-b/SMAD3 reporter, GFP fluorescence, 18 h; TGF-beta stimulated, 500 pg/mL final. AID 588855. 1.2% of 410,000 active. Potency, µM (doses to about 46.1 µM), for the others: at the highest dose activity, negative = inhibition, usual class: inhibitors; note: potency is the fitted concentration of half-maximal effect; % is set by controls: 0 for no effect and ±100 for the full control effect; nearly all actives have a fitted effect of over 65% in size
#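 HEPG2 CAGA-GFP reporter cells (1000/well, DMEM with 1% FBS) received compounds, then recombinant TGF-beta at 500 pg/mL final for 18 hours at 37 degrees C. Per-cell GFP summed per well was normalised to unstimulated and stimulated DMSO controls before curve fitting.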
# DT40 TDP1 no CPT: qHTS for Inhibitors of human tyrosyl-DNA phosphodiesterase 1 (TDP1): qHTS in cells in absence of CPT; DT40 Tdp1-/- hTDP1 cells, no CPT, ATP luminescence, 48 h; Potency, µM (doses to about 46.2 µM), for the others: at the top dose activity change, negative = growth inhibition, hits mostly inhibitors; 15% of 420,000 active; AID 686978, 2013; note: potency is the fitted concentration of half-maximal effect; % is set by controls: 0 for no effect and ±100 for the full control effect; nearly all actives have a fitted effect of over 55% in size
#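 A cellular qHTS used chicken DT40 cells lacking endogenous Tdp1 but carrying stably transfected human TDP1. Compounds were applied without camptothecin, and cell growth kinetics were judged by ATP-dependent luminescence after ≥48 hr.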
# IL1B secr inh: blocks inflammasome-driven IL-1 beta release | THP-1 LPS/ATP IL-1B secretion, AlphaLISA, 16 h; active compounds read low | activity change, % at 57.5 µM | AID 743279 | 4.7% of 360,000 active; in the data active = activity change below about -50%; inconclusive = mostly about -30% to -49%; note: % is set by controls: 0 for no effect and ±100 for the full control effect
#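 Secreted IL-1B measured by AlphaLISA bead assay after 16 h compound exposure of THP-1 cells; compounds (final up to 57.5 uM) added 1 h before LPS (250 ng/mL) and ATP (1.25 mM) stimulation; lower signal means less secretion.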
# HepG2 viability: HepG2 cytotoxicity, counter-screen for TGF-b inhibitors; HepG2 CAGA-GFP viability, ATP luminescence, 18 h; Potency, µM (series often up to 46.1 µM), for inactives: top-dose activity change, negative = cytotoxicity, hits mostly cytotoxic; 0.76% of 410,000 active; AID 588856; note: potency is the fitted concentration of half-maximal effect
#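 CellTiter-Glo luminescence gave cytotoxicity after 18 hours at 37 degrees C. The cells were HepG2 CAGA-GFP in 1% FBS DMEM, stimulated with 500 pg/mL TGF-beta after compound addition. %Activity was normalised to no-cell wells (complete cell-killing) and DMSO (no toxicity), and curves were fitted and classified.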
# TDP1 cell CPT: growth inhibition of DT40 Tdp1-/-;hTDP1 cells with camptothecin (screen for TDP1 inhibitors). 12% of 420,000 active. chicken DT40 Tdp1-/-;hTDP1 cells + 20 nM CPT, ATP luminescence, 48 h. Potency, µM (doses to about 46.2 µM), for the others: at the top dose activity change, negative = growth inhibition, hits mostly inhibitors; note: potency is the fitted concentration of half-maximal effect; % is set by controls: 0 for no effect and ±100 for the full control effect; nearly all actives have a fitted effect of over 55% in size
#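 Chicken DT40 Tdp1-/- cells stably complemented with human TDP1 were seeded at 400 cells/well in medium containing 20 nM camptothecin, exposed to pin-transferred compounds, and grown at 37 °C for at least 48 hr. Viability was read as ATP luminescence.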
# TDP1 inh: TDP1 (human) enzyme inhibition; Q9NUW8; recombinant TDP1, AlphaScreen DNA substrate cleavage; 0.28% of 350,000 active; Potency, µM (top dose mostly 130 µM), inactives show top-dose activity change, negative = inhibition, most hits filed as inhibitors; AID 485290; note: potency is the fitted concentration of half-maximal effect; % is set by controls: 0 for no effect and ±100 for the full control effect; nearly all actives have a fitted effect of over 40% in size
# Target sequence (Q9NUW8 whole entry, looked up): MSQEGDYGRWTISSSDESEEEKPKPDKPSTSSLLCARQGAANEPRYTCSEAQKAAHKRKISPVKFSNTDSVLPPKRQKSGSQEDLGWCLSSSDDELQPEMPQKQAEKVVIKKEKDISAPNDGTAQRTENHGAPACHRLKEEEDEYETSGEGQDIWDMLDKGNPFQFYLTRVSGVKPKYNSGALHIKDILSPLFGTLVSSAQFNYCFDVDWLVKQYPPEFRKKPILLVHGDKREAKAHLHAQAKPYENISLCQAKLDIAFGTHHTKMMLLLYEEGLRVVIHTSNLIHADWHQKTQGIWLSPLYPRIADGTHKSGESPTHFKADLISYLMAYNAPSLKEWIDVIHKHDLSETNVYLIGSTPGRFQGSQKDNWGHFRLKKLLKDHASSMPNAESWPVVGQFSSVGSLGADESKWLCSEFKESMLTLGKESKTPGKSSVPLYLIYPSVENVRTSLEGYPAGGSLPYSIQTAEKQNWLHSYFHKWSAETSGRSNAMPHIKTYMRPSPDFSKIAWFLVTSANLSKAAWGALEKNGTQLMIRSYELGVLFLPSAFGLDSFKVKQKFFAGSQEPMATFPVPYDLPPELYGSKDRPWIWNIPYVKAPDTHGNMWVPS
#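 Tdp1 1 nM final; 15 min RT w/ cpd; substrate 15 nM, 5 min; beads 10 ug/ml, 10 min; AlphaScreen read. Neg ctrl: no enzyme.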
# An asterisk follows results filed as active; u = inconclusive; x = not tested or not shown; [ ] = remark or other dose. Unless noted, calls come from the whole dose curve; as a rule, active = well fitted curve in the direction sought with a large enough effect; inconclusive = small, poorly fitted or top-dose-only effect, or another doubt; inactive = no such curve, though single readings can be large; an effect the other way counts as inactive or inconclusive.
SMILES,TGFb SMAD3 inh,DT40 TDP1 no CPT,IL1B secr inh,HepG2 viability,TDP1 cell CPT,TDP1 inh
COc1cc(C)ccc1OCc1cc(C(=O)NC(c2ccccn2)C(F)(F)F)no1 (centres undefined),2%,u,-26,-31%,0.65µM*,x
CCOc1cc(Br)cc(C2NC(=O)c3c(sc4c3CCN(C)C4)N2)c1O (centres undefined),4%,u,x,1%,u,x
CC(C)(C)N(NC(=O)Nc1ccc(F)cc1)C(=O)c1ccccc1,0%,-14%,-13,-8%,-6%,-5%
COCCN1C(=O)N(c2cccc(C)c2)C(=O)C1CC(=O)Nc1cc(OC)cc(OC)c1 (centres undefined),-11%,1%,43,-3%,8%,4%
CCCc1cc(OC)c2c(c1)OCO2,x,-10%,x,x,2%,-13%[56.1 µM]
COc1ccc(Cl)cc1NC(=O)CCCC(=O)c1ccccc1,0%,u,u,-9%,21µM*,x
COc1cc(NC(=O)C[n+]2ccc(C(=O)c3ccccc3)cc2)cc(OC)c1,19%,13µM*,-21,8%,23µM*,3%
CCOC(=O)C1CCN(S(=O)(=O)CCNC(=O)c2ccc3c(c2)OCO3)CC1,-16%,6%,-1,-2%,-11%,2%
Cc1c(CCOC(=O)c2ccc([N+](=O)[O-])cc2)sc[n+]1CC(=O)c1ccccc1,-10%,u,-22,-12%,-23%,7%
O=C(NNc1nc(-c2ccccc2)cs1)c1cccs1,-13%,23µM*,-3,-34%,u,x
C[C@@H]1[C@H]2[C@@H](O[C@@H]3O[C@H](CO)[C@@H](O)[C@H](O)[C@H]3O)OC=C(C(=O)O)[C@H]2C[C@@H]1O,u,7.3µM*,4,-43%,7.3µM*,x
Cc1ccccc1C(=O)OCc1cc(=O)n2nc(C(C)C)sc2n1,-4%,-23%,x,-1%,3%,10%
COc1ccc(OCCCn2cc(/C=C3/C(=N)N4C=C(C)SC4=NC3=O)c3ccccc32)cc1,5%,7.3µM*,19,7%,u,0%
Oc1cccc(-c2c3nc(c(-c4cccc(O)c4)c4ccc([nH]4)c(-c4cccc(O)c4)c4nc(c(-c5cccc(O)c5)c5ccc2[nH]5)CC4)C=C3)c1,x,19µM*,x,x,27µM*,x
COc1cc(C(=O)C(=O)N2CCN(c3ccc(C)cc3)CC2)cc2ccccc12,x,15µM*,-3,x,15µM*,x
CCOC(=O)C1=C(C)N=c2s/c(=C\c3ccc(OCC(=O)O)cc3)c(=O)n2C1c1ccccc1 (centres undefined),-2%,1%,-22,10%,6%,x
O=C(CSCC(=O)OCn1nnc2ccccc2c1=O)Nc1ccc(Cl)cc1,3%,u,13,21%,21µM*,2%
COc1ccc(S(=O)(=O)N2CCOCC2)cc1NC(=O)CCc1cc(OC)c(OC)c(OC)c1,0%,13%,-24,-8%,1%,1%
COc1ccc(NC(=O)C2Cc3c(-c4cccc(C(C)=O)c4)ccnc3O2)cn1 (centres undefined),-1%,2.9µM*,59,-4%,2.6µM*,x
O=C(CCCc1c[nH]c2ccccc12)Nc1ccc2ccccc2c1,u,-22%,-85*,-33%,0%,3%
CCCn1cc(S(=O)(=O)c2ccc(C)cc2)c(=O)c2cc(F)c(N3CCCC3)cc21,-8%,-27%,x,5%,u,4%
COc1ccccc1Cn1cc(C(=O)c2ccccc2)c(=O)c2cc(OC)c(OC)cc21,u,u,x,-28%,u,8%
CCC1CCCCN1C(=O)Cn1c(=O)n(-c2ccccc2C(F)(F)F)c(=O)c2c(C)c(C(=O)N(C)C)sc21 (centres undefined),-13%,-15%,x,0%,-17%,0%

# Compound activity deposited in PubChem by National Center for Advancing Translational Sciences (NCATS).
